# Article PMC4336329 (PLoS ONE, 2015)
# About 2,200 (0.71%) of roughly 310,000 compounds showed an effect of 50% or more. Effects have a minus sign here. The full list was thinned out, with strong results kept by preference.
# Biological target: human ether-à-go-go-related gene (hERG) potassium channel (human, UniProt Q12809)
# Assay: primary screen, population patch clamp on CHO cells stably expressing hERG; higher = less effect of the substance
# Chain of human ether-à-go-go-related gene (hERG) potassium channel (Q12809 whole entry, looked up): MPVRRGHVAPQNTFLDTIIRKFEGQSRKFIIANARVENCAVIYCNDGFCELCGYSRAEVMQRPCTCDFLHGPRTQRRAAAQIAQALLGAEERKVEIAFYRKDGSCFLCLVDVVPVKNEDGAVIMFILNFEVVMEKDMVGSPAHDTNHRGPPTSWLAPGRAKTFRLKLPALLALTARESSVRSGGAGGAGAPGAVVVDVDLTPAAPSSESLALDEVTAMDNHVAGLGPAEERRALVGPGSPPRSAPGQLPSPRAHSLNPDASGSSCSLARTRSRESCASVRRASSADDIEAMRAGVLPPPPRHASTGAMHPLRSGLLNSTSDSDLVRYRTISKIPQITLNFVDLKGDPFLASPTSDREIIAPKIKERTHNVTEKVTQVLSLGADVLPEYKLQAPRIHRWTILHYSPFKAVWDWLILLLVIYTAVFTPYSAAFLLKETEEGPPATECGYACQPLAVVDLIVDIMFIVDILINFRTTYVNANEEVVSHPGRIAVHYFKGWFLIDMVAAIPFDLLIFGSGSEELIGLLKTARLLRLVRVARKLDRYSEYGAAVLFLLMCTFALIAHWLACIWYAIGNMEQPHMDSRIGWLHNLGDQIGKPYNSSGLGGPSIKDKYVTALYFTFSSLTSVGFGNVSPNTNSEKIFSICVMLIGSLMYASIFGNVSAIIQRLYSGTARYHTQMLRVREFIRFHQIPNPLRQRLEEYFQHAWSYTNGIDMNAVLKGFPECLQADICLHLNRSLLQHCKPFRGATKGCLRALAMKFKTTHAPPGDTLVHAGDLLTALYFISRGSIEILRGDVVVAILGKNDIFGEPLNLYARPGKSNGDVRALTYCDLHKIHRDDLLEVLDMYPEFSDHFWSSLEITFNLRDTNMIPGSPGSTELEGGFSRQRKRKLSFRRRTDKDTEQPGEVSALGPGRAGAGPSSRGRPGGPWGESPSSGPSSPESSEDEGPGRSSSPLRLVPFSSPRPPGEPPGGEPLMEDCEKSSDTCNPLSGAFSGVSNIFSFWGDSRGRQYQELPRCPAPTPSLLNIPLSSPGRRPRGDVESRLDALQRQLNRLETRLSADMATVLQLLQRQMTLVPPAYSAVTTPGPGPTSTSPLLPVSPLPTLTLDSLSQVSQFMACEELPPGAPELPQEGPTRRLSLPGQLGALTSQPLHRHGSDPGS
row,SMILES,"hERG current change (%, negative = inhibition) at 1uM"
1,Cc1cccc(NC(=O)c2c(C)nc3ccccn23)c1,3.98%
2,COc1ccc(C(=O)Nc2nnc(SCC(=O)NC3CCCC3)s2)c(OC)c1,14.4%
3,COc1ccc(C[C@H]2c3cc(O)c(OC)cc3CC[N+]2(C)[O-])cc1O (stereo partly drawn),16.9%
4,COCCn1c(SCC(=O)N2CCCCC2)nc2ccccc2c1=O,-30.8%
5,CC(C)N1C(=O)S/C(=C/c2ccc3c(c2)n(C)c(=O)n3C)C1=O,-5.59%
6,CC(=O)c1ccc(NC(=O)/C(=C\c2ccco2)NC(=O)c2ccco2)cc1,4.96%
7,O=C(CCC(=O)N1CCOc2ccc(Cl)cc21)NCCCN1CCN(Cc2ccccc2)CC1,-63.7%
8,COc1cc2c(cc1OC)C(=O)Cc1ccc3c(c1CN(C)CC2)OCO3,-39.4%
9,COc1ccccc1C(=O)Nc1nnc(-c2ccco2)s1,13.9%
10,COc1ccc(-n2nc3c(N4CCC(C(=O)NCCc5ccco5)CC4)nnc(C)c3c2C)cc1,19.1%
11,O=C(CN(C(=O)CCC(=O)Nc1nccs1)c1ccc2c(c1)OCO2)NCc1ccc(F)cc1,9.89%
12,CC(=O)Nc1ccc2c(c1)nc(CCN1CCN(c3ccccn3)CC1)n2C,12%
13,COc1ccc(O)c(C(=O)c2cc(C#N)c(=O)n(Cc3ccccc3)c2)c1,8.35%
14,COc1cc(-c2nc3n(n2)C(c2ccncc2)C2=C(CCCC2=O)N3)cc(OC)c1OC (stereo not drawn),26%
15,CCOC(=O)C1(CCOc2ccccc2)CCN(Cc2ccc(O)c(Cl)c2)CC1,-2.25%
16,COc1cccc(NC(=O)CNS(=O)(=O)c2ccc3nc(C)sc3c2)c1,14.5%
17,O=P(O)(CCc1ccccc1)C(O)c1ccccc1 (stereo not drawn),5.09%
18,CCN(CC)c1ccc(CNc2nc3ccccc3n2CCN2CCOCC2)cc1,-76.1%
19,CCCC(=O)Nc1ccc(NC(=O)c2ccccc2F)cn1,11.2%
20,Cc1ccc(-c2nn3nnnc3c3ccccc23)cc1,12.9%
21,CC(C(=O)N1CCN(c2ccc([N+](=O)[O-])cc2)CC1)N1C(=O)C2CC=CCC2C1=O (stereo not drawn),-50.2%
22,F[B-](F)(F)F.OCCCCC[NH+]=c1cc(-c2ccccc2)oc2ccc(Cl)cc12,-86.1%
23,Cc1nc(SC2CCOC2=O)c2c(C)c(C)sc2n1 (stereo not drawn),4.94%

row,SMILES,"hERG current change (%, negative = inhibition) at 1uM"
1,COCCNC(=O)CSc1nc2ccccc2c(=O)n1CCC(=O)N1CCN(c2ccccc2)CC1,6.84%
2,Cc1ccc(NC(=O)c2cc(NC(=O)C3CC=CCC3C(=O)O)ccc2N2CCOCC2)cc1Cl (stereo not drawn),5.76%
3,COc1ccc(OC)c(NC(=O)C2CCN(c3cc(-c4ccccc4)nc4ncnn34)CC2)c1,-2.67%
4,CCOC(=O)c1ccc2c(c1)n(CC)c(/C=C/N(C)c1ccccc1)[n+]2CC.[I-],-66.2%
5,Cc1nc2ccccc2n1CCc1nc2c3ccccc3nc(SCC#N)n2n1,-0.451%
6,O=C1OC(Nc2ccc(Cl)cn2)c2ccccc21 (stereo not drawn),2.2%
7,COc1ccc(C(=O)C2CCCN(Cc3ccc4nonc4c3)C2)cc1F (stereo not drawn),3.27%
8,O=C(N/N=C1/CCc2ccccc21)C1CC1,6.47%
9,Cl.OC(COC(c1ccc(Cl)cc1)c1ccc(Cl)cc1)CN1CCN(c2ccccn2)CC1 (stereo not drawn),-79.7%
10,CC(C1CC2CCC1C2)n1c(COc2ccccc2F)nnc1SCC(N)=O (stereo not drawn),-1.9%
11,O=C(c1cc([N+](=O)[O-])ccc1N1CCOCC1)N1CCN(c2ccccc2)CC1,7.19%
12,COc1cc2[nH]c(=O)n(CCC(=O)NCCCN3CCN(c4ccccc4F)CC3)c(=O)c2cc1OC,0.776%
13,Cc1cc(Cn2nnc3ccccc32)c(O)c(C(C)(C)C)c1,23.6%
14,O=C(Nc1ccccc1N1CCN(C(=O)c2ccc(Cl)cc2)CC1)c1cccnc1,-77%
15,COc1cc(S(=O)(=O)n2cnc(C)c2)ccc1Cl,6.58%
16,C[C@H](NC(=O)N1CCn2c1nc1ccccc12)C(=O)NCCc1ccccc1,17.4%
17,O=C(c1cc2cc([N+](=O)[O-])ccc2oc1=O)N1CCN(C2CCCCC2)CC1,-60.8%
18,CCn1c(CCc2ccccc2)nnc1SCC(N)=O,13.3%
19,O=C(CCCN1CCC(n2c(=O)[nH]c3ccccc32)CC1)c1ccc(F)cc1,-80.8%
20,CCCCNC(=O)C1CCC(CNS(=O)(=O)c2c(C)cc(C)cc2C)CC1 (stereo not drawn),-13.4%
21,COc1cc(NC(=O)c2ccc(F)cc2)c(OC)cc1NC(=O)CN1CCOCC1,3.57%
22,O=C(N/C(=C/c1cccc([N+](=O)[O-])c1)C(=O)N1CCOCC1)c1ccc(Br)cc1,-19.6%
